# Experimental data from PubChem BioAssay (NCATS).
# Results filed as inconclusive are left out. Unmarked numbers belong to inactive results. The source made the active and inactive calls. The call rests on the fitted dose curve; in most records, active means well fitted curve in the direction sought with a large enough effect; inconclusive means small, poorly fitted or top-dose-only effect, or another doubt; inactive means no such curve, though single readings can be large; an effect the other way counts as inactive or inconclusive.
# Assay: qHTS of pediatric cancer cell lines to identify multiple opportunities for drug repurposing: Primary screen for Rh18 cells (AID 1347102); further: nearly all actives have a fitted effect of over 65% in size; on activity change, negative = cytotoxic: on the % scale 0 is the no-effect control and ±100 the full control effect
# Details: Rh18 rhabdomyosarcoma viability, CellTiter-Glo luminescence, 48 h; series mostly up to 46 µM; activity change, negative = cytotoxic: at the top concentration
# Method in brief: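 Viability after 48 h compound treatment at 37C, 500-1,000 cells/well, read as ATP luminescence with CellTiter-Glo. Primary screens used 11-point (MIPE, 0.78 nM-46 µM) or 8-point (NPC, 0.59 nM-46 µM) final concentrations; follow-up screens used 11-point dilutions.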
# Potency means the concentration at half of the fitted maximal effect.
Structure (SMILES),"activity change, negative = cytotoxic",Potency
O=C1C(I)=CC(=C(c2cc(I)c(O)c(I)c2)c2ccccc2C(=O)O)C=C1I,-1.52%,
CCCCCCCCc1ccc(O)cc1,-16.1% [at 92.7 µM],
CC(=O)Nc1ccc(OC[C@](C)(O)C(=O)Nc2ccc([N+](=O)[O-])c(C(F)(F)F)c2)cc1,6.23%,
C=C[C@@H]1CN2CCC1C[C@H]2[C@H](O)c1ccnc2ccccc12 (stereo partly specified),,23.5 µM (active)
CCN(CC)C(=O)c1ccc(C2=CC3(CCNCC3)Oc3cccc(O)c32)cc1,-0.185%,
CC(N[C@H]1C[C@H]1c1ccccc1)c1ccc2c(c1)OCCO2 (stereo partly specified),-3.81%,
CC=C(C)C(=O)N[C@@H](c1ccccc1)[C@@H](O)C(=O)O[C@H]1C[C@@]2(O)[C@@H](OC(=O)c3ccccc3)[C@@H]3[C@]4(OC(C)=O)CO[C@@H]4C[C@H](O)[C@@]3(C)C(=O)[C@H](OC(C)=O)C(=C1C)C2(C)C,-26.6%,
COc1ccc(CC2NCCc3cc(OC)c(OC)cc32)cc1OC (stereo unspecified),-0.79%,
O=S(=O)(c1ccc(Cl)cc1)c1ccc(Cl)cc1,-14.6% [at 92.7 µM],
S=C(SSC(=S)N1CCCCC1)N1CCCCC1,,0.0299 µM (active)

# Assay: qHTS of pediatric cancer cell lines to identify multiple opportunities for drug repurposing: Primary screen for OHS-50 cells (AID 1347103); further: nearly all actives have a fitted effect of over 40% in size;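 on activity change, negative = cytotoxic: plate controls were DMSO neutral control for no effect and bortezomib positive control for full effect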
# Details: OHS-50 osteosarcoma viability, CellTiter-Glo luminescence, 48 h; series mostly up to 57.3 µM; activity change, negative = cytotoxic: at the top concentration
# Method in brief: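 Cells (500-1,000/well) rested 5 h, then received compounds for 48 h; metabolically active cells were measured by CellTiter-Glo luminescence. Final concentrations spanned up to 46 µM (MIPE, 11-point) or 0.59 nM-46 µM (NPC, 8-point) in primary screens, 11-point in follow-ups.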
Structure (SMILES),"activity change, negative = cytotoxic [%]",Potency
CCCN1CCO[C@@H]2c3cc(O)ccc3OC[C@@H]21,91.5,
Cc1c(N)nc([C@H](CC(N)=O)NC[C@@H](N)C(N)=O)nc1C(=O)N[C@H](C(=O)N[C@@H](C)[C@H](O)[C@@H](C)C(=O)N[C@@H](C(=O)NCCc1nc(-c2nc(C(=O)NCCC[S+](C)C)cs2)cs1)[C@@H](C)O)C(O[C@H]1O[C@H](CO)[C@H](O)[C@@H](O)[C@@H]1O[C@H]1O[C@H](CO)[C@@H](O)[C@H](OC(N)=O)[C@H]1O)c1cnc[nH]1 (stereo partly specified),,1.72 µM (active)
C#C[C@]1(O)C=C[C@@H]2[C@@H]3CCC4=CC(=O)CC[C@@H]4[C@H]3CC[C@@]21CC,-18,
Oc1ccc2c3c1O[C@H]1c4[nH]c5c(c4C[C@@]4(O)[C@@H](C2)N(CC2CC2)CC[C@]314)C[C@@]1(O)[C@H]2Cc3ccc(O)c4c3[C@@]1(CCN2CC1CC1)[C@H]5O4,6.8,
CO/C=C(/C(=O)OC)c1ccccc1Oc1cc(Oc2ccccc2C#N)ncn1,,14.2 µM (active)
CC[C@H]1C=CC=CC[C@@H](C)[C@H](O)[C@@](C)(O)C(=O)[C@@H](C)[C@H](O)[C@@H](C)C(=O)[C@@H](C)[C@H](O)[C@@H](C)C=CC(=O)O[C@@H]2[C@@H](C)[C@H](CC1)O[C@]1(CC[C@H](C)[C@H](C[C@@H](C)O)O1)[C@H]2C,,0.0049 µM (active)
ClC1=C(Cl)[C@]2(Cl)[C@@H]3[C@@H]4C[C@@H]([C@H]5O[C@@H]45)[C@@H]3[C@@]1(Cl)C2(Cl)Cl,,28.2 µM (active)
CCC(=O)O[C@@H]1C=C2CCC3C(CCC4(C)C3CC[C@@H]4OC(=O)CC)C2CC1 (stereo partly specified),-14.5,
C[C@](O)(COc1ccc(C#N)cc1)C(=O)Nc1ccc(C#N)c(C(F)(F)F)c1,,27.3 µM (active)
CCCCCC[C@H]1C(=O)O[C@H](C)[C@H](NC(=O)c2cccc(NC=O)c2O)C(=O)O[C@@H](C)[C@@H]1OC(=O)CC(C)C,,0.0611 µM (active)
CCOP(=O)(OCC)C(C)NC(=O)N(CCCl)N=O (stereo unspecified),6.37,
CC1(N2CCC(n3c([C@@H]4CCCNC4)nc4ccccc43)CC2)CCCCCCC1,,24.3 µM (active)
Cc1cc(O)ccc1Cl,1.61,
C#CC1(O)CCC2C3CCC4=CC(=O)CCC4(C)C3CCC21C (stereo unspecified),-12.1,
O=C1C(I)=CC(=C(c2cc(I)c(O)c(I)c2)c2ccccc2C(=O)O)C=C1I,-17,
CCCCCCCCc1ccc(O)cc1,,25.4 µM (active)
CC(=O)Nc1ccc(OC[C@](C)(O)C(=O)Nc2ccc([N+](=O)[O-])c(C(F)(F)F)c2)cc1,-21.4,
CC(N[C@H]1C[C@H]1c1ccccc1)c1ccc2c(c1)OCCO2 (stereo partly specified),12.1,
CC=C(C)C(=O)N[C@@H](c1ccccc1)[C@@H](O)C(=O)O[C@H]1C[C@@]2(O)[C@@H](OC(=O)c3ccccc3)[C@@H]3[C@]4(OC(C)=O)CO[C@@H]4C[C@H](O)[C@@]3(C)C(=O)[C@H](OC(C)=O)C(=C1C)C2(C)C,,0.001 µM (active)

# Assay: qHTS of pediatric cancer cell lines to identify multiple opportunities for drug repurposing: Primary screen for RD cells (AID 1347104); further: nearly all actives have a fitted effect of over 55% in size;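 on activity change, negative = cytotoxic: plate controls were DMSO for no effect and bortezomib for full effect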
# Details: RD rhabdomyosarcoma viability, CellTiter-Glo luminescence, 48 h; series mostly up to 46 µM; activity change, negative = cytotoxic: at the top concentration
# Method in brief: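 Cells seeded at 500-1,000 cells/well in growth media, rested 5 hours at 37 degrees C, 5% CO2, then dosed; MIPE compounds at 11-point (from 0.78 nM) and NPC at 8-point (from 0.59 nM) final concentrations. Viability by CellTiter-Glo luminescence after 48 hours.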
Structure (SMILES),"activity change, negative = cytotoxic",Potency
CCO/N=C(\CC)C1=C(O)CC(c2c(C)cc(C)cc2C)CC1=O (stereo unspecified),5.83% [at 92.7 µM],
CC(C)[C@H]1C(=O)N[C@H](CO)Cc2c[nH]c3cccc(c23)N1C,-9.51%,
C#C[C@]1(O)C=C[C@@H]2[C@@H]3CCC4=CC(=O)CC[C@@H]4[C@H]3CC[C@@]21CC,5.82%,
CC1(C)CC/C(=C/c2ccc(Cl)cc2)C1(O)Cn1cncn1 (stereo unspecified),-15.4% [at 92.7 µM],
CCCCOC(=O)c1ccccc1C(=O)OCc1ccccc1,16.1% [at 92.7 µM],
Oc1ccc2c3c1O[C@H]1c4[nH]c5c(c4C[C@@]4(O)[C@@H](C2)N(CC2CC2)CC[C@]314)C[C@@]1(O)[C@H]2Cc3ccc(O)c4c3[C@@]1(CCN2CC1CC1)[C@H]5O4,7.53%,
CC[C@H]1C=CC=CC[C@@H](C)[C@H](O)[C@@](C)(O)C(=O)[C@@H](C)[C@H](O)[C@@H](C)C(=O)[C@@H](C)[C@H](O)[C@@H](C)C=CC(=O)O[C@@H]2[C@@H](C)[C@H](CC1)O[C@]1(CC[C@H](C)[C@H](C[C@@H](C)O)O1)[C@H]2C,,23.5 µM (active)
CCCCCCCCCC(CC)c1ccc(S(=O)(=O)O)cc1 (stereo unspecified),15.8% [at 92.7 µM],
CCC(=O)O[C@@H]1C=C2CCC3C(CCC4(C)C3CC[C@@H]4OC(=O)CC)C2CC1 (stereo partly specified),5.73%,
CCOP(=O)(OCC)C(C)NC(=O)N(CCCl)N=O (stereo unspecified),16.3%,
CC1(N2CCC(n3c([C@@H]4CCCNC4)nc4ccccc43)CC2)CCCCCCC1,,13.2 µM (active)
CC(C)(O)C(=O)Nc1ccc([N+](=O)[O-])c(C(F)(F)F)c1,,29.6 µM (active)
Cc1cc(O)ccc1Cl,7.18%,
C#CC1(O)CCC2C3CCC4=CC(=O)CCC4(C)C3CCC21C (stereo unspecified),-14.5%,
O=C1C(I)=CC(=C(c2cc(I)c(O)c(I)c2)c2ccccc2C(=O)O)C=C1I,-40.1%,
CCCCCCCCc1ccc(O)cc1,-12.9% [at 92.7 µM],
CC(=O)Nc1ccc(OC[C@](C)(O)C(=O)Nc2ccc([N+](=O)[O-])c(C(F)(F)F)c2)cc1,-14.7%,
C=C[C@@H]1CN2CCC1C[C@H]2[C@H](O)c1ccnc2ccccc12 (stereo partly specified),,37.2 µM (active)
CC(N[C@H]1C[C@H]1c1ccccc1)c1ccc2c(c1)OCCO2 (stereo partly specified),5.92%,
COc1ccc(CC2NCCc3cc(OC)c(OC)cc32)cc1OC (stereo unspecified),-25.4%,
O=S(=O)(c1ccc(Cl)cc1)c1ccc(Cl)cc1,-17.4% [at 92.7 µM],
S=C(SSC(=S)N1CCCCC1)N1CCCCC1,,0.0299 µM (active)
